Sampled rows, rich in hits. Any-hit rate of the full collection: about 9.2%.
Rab9 promoter act: qHTS Assay for Rab9 Promoter Activators; Potency, µM (top dose mostly 9.22 µM), without a hit: at the highest dose activation, negative = inhibition, actives largely listed as activators; hit rate 2.8% among 320,000; Huh7 Rab9 promoter-luciferase reporter, luminescence, 24 h; note: % of control where 0% means no effect; nearly all actives have a fitted effect of over 60% in size
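Promoter activation is measured as luciferase luminescence in Huh7 cells stably transfected with a Rab9 promoter–luciferase construct, following 24 h compound exposure at 37 °C and 10 min reagent incubation at ambient temperature.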
FLuc modulator: qHTS profiling assay for firefly luciferase inhibitor/activator using purifed enzyme and Km concentrations of substrates (counterscreen for miR-21 project); Potency, µM (highest dose often 57.5 µM), inactives show at the top dose activity change, negative = inhibition, actives largely listed as inhibitors; hit rate 6.9% among 360,000; Luciferin 4-monooxygenase (Photinus pyralis), P08659; purified FLuc, Km substrates, luminescence inhibition;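 note: plate controls were vehicle for no effect and reference inhibitor for full effect; nearly all actives have a fitted effect of over 55% in size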
Target sequence (P08659 whole entry, looked up): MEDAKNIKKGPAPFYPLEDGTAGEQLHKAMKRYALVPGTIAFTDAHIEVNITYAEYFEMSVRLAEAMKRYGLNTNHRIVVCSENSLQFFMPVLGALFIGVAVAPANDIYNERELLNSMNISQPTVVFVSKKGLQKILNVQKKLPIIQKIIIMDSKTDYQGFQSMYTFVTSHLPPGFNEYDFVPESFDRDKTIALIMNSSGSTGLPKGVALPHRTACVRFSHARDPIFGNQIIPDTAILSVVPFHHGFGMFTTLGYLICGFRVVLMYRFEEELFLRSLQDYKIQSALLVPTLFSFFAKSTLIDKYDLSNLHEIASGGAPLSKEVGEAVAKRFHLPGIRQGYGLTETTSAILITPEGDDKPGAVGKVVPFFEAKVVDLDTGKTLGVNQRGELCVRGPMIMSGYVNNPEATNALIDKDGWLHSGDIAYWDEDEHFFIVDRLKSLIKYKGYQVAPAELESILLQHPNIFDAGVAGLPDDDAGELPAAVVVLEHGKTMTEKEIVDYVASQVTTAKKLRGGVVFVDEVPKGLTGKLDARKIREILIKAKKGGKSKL
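Purified P. pyralis luciferase (10nM final) with 10uM D-luciferin and 10uM ATP (Km levels) in 50mM Tris acetate pH 7.5, 10mM Mg acetate, 0.01% Tween-20, 0.05% BSA; qHTS 6-point titration, ~60 µM downward; luminescence read.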
NPC1 prom act: qHTS Assay for NPC1 Promoter Activators. Huh7 NPC1 promoter luciferase reporter, 24 h. Potency, µM (doses to about 9.22 µM), inactives show at the top dose activation, actives largely listed as activators. hit rate 2.4% among 320,000; note: % of control where 0% means no effect; nearly all actives have a fitted effect of over 60% in size
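NPC1 promoter–luciferase Huh7 cells; 24 h compound; luminescence.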
ELG1 genotox: qHTS screen for small molecules that induce genotoxicity in human embryonic kidney (HEK293T) cells expressing luciferase-tagged ELG1. HEK293T ELG1-luciferase reporter, luminescence, 16 h. Potency, µM (titrated, usually from 46 µM), without a hit: at the highest dose activity change, positive = activation, hits mostly activators. hit rate 1.3% among 330,000. AID 504466, 2011; note: % of control where 0% means no effect; nearly all actives have a fitted effect of over 60% in size
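Quantitative HTS format in 1536-well plates. HEK293T ELG1-luciferase reporter cells receive test compound and are incubated 16 hr at 37 °C, 5% CO2; ONE-Glo added, 30 min room temperature, then luminescence read.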
SMN2 splice enh: qHTS Assay for Enhancers of SMN2 Splice Variant Expression. HEK293 SMN2-luciferase splicing reporter, luminescence, 30-36 h. Potency, µM (top dose mostly 46.1 µM), for the others: top-dose activity change, positive = activation, most hits filed as activators. hit rate 2.8% among 210,000. AID 1458, 2008; note: % of control where 0% means no effect; nearly all actives have a fitted effect of over 55% in size
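qHTS luciferase splicing reporter: luminescence rises when SMN2 exon 7 is included in transfected HEK293 cells. Compound exposure lasted 30-36 h at 37C, with 4.5 mM final sodium butyrate as control, followed by a ONE-Glo read.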
ELG1 DNA repair: qHTS screen for small molecules that inhibit ELG1-dependent DNA repair in human embryonic kidney (HEK293T) cells expressing luciferase-tagged ELG1; HEK293T ELG1-luciferase reporter, luminescence, 16 h; DNA damage induced by 5-fluorouridine; Potency, µM (highest dose often 46.1 µM), for the others: top-dose activity change, negative = inhibition, actives largely listed as inhibitors; hit rate 2.3% among 330,000; AID 504467, 2011; note: % is set by controls: 0 for no effect and ±100 for the full control effect; nearly all actives have a fitted effect of over 55% in size
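Overnight (16 hr) co-exposure of 2,000 cells/well to 5-fluorouridine and compound at 37 °C preceded detection. Luciferase was quantified via ONE-Glo luminescence; loss of signal denotes inhibition.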
Active calls of the source: *; ? = inconclusive; . = not tested or not shown; [ ] = dose if it differs, or a comment. Calls come from the whole dose curve; as a rule, active = well fitted curve in the direction sought with a large enough effect; inconclusive = small, poorly fitted or top-dose-only effect, or another doubt; inactive = no such curve, though single readings can be large; an effect the other way counts as inactive or inconclusive. Potency is the fitted concentration of half-maximal effect.

SMILES	Rab9 promoter act	FLuc modulator	NPC1 prom act	ELG1 genotox	SMN2 splice enh	ELG1 DNA repair
COc1ccc(-c2c(C)nn3c(N4CCCCCC4)cc(C)nc23)cc1OC	-17%	?	-13%	-15%	.	12µM*
Brc1cccc(-c2nc(-c3ccncc3)no2)c1	5µM*	7.6µM*	3.2µM*	?	27%	?
CN(C)C(=O)CCc1nc(-c2ccc(C(C)(C)C)cc2)no1	3.2µM*	5.4µM*	2.5µM*	?	-12%	?
O=C(CN1C(=O)C(=O)N(Cc2ccccc2)C1=O)Nc1ccc(OC(F)F)cc1	-1%	.	-5%	2%	.	-5%
O=C(Nc1ccncc1)c1ccc(Cl)c(Cl)c1	0%	-16%	1%	5%	.	-8%
Cc1oc(-c2ccc(Cl)cc2)nc1CS(=O)CC(=O)NCc1ccc2c(c1)OCO2 (stereo not given)	3%	-4%	1%	1%	.	?
CC1CCCC(NC(=S)Nc2ccc(SC(F)F)cc2)C1C (stereo not given)	18%	?	0%	-5%	.	2%
CCOC(=O)N1CCC(N2Cc3cccc(C(=O)NCc4ccccn4)c3C2=O)CC1	-1%	2%	0%	-1%	12%	1%
C=CCC[C@@H](Cc1ccc(F)cc1)C(=O)OC[C@@H](Cc1c[nH]c2ccccc12)NC(=O)[C@H](CC=C)CC(=O)N(CCO)Cc1ccccc1	.	.	.	-12%	.	18µM*
COC(=O)C1=C(C)NC(C)=C(C(=O)OCC2CCCO2)C1c1ccc(Cl)c([N+](=O)[O-])c1 (stereo not given)	-7%	3%	-1%	-20%	.	10µM*
O=[N+]([O-])c1ccc(O)c(/C=N/n2c(CO)nc3ccccc32)c1	-5%	-9%	1%	-5%	.	26µM*
Cc1c(C(=O)Oc2cc(N)n(S(C)(=O)=O)n2)cccc1[N+](=O)[O-]	3%	21µM*	1%	0%	0%	5%
CCOc1ccc(/C=N/NC(=O)c2ccc(Cn3cc(Br)cn3)o2)cc1	2%	6.7µM*	4%	17%	7%	?
Cc1ccc(-c2cc(C(=O)Nc3ccc(S(=O)(=O)Nc4cc(C)on4)cc3)c3ccccc3n2)c(C)c1	4%	-13%	-1%	-1%	2%	13%
O=C1C2C3C=CC(C3)C2C(=O)N1c1cccc(-c2nc3ccccc3o2)c1 (stereo not given)	18%	3%	13%	11%	?	10%
CC(C)C[C@@H](CC(=O)N[C@H](CC(=O)N[C@@H]1CCCC[C@H]1C(=O)N[C@H](CC(=O)N[C@@H](CCC(=O)O)CC(=O)O)Cc1c[nH]c2ccccc12)C(C)C)NC(=O)[C@@H]1CNCC[C@H]1N	.	.	.	.	5%	.
COc1cc(C)ccc1OCc1cc(C(=O)N2CCN(C3CCCCC3)CC2)no1	?	17µM*	?	?	.	?
CCNC(=O)C1CCCN(c2nn3cc(-c4ccc(C)cc4)nc3s2)C1 (stereo not given)	.	1.2µM*	.	.	.	.
O=C(c1cccc(F)c1)N1CCN(C(=O)c2cc3ncc(Br)cn3n2)CC1	-1%	9%	1%	0%	18%	0%
O=C(CCc1cccc(Cl)c1)NC1CCCN(Cc2ccccc2F)C1 (stereo not given)	-5%	1%	?	-5%	.	8%
COc1cc2c(C#N)c(N3CCN(C)CC3)nc(N)c2c(N)n1	8%	?	-4%	?	13%	3%
COc1ccc(-c2cc(C(=O)Nc3cccnc3)c3ccccc3n2)cc1OC	0%	11µM*	0%	-18%	.	?
CCCC(=O)Nc1nnc(/C=C/c2ccc(OC)cc2)s1	17%	?	22%	2%	.	0%
Nc1ccc(C(=O)N/N=C/c2cn(Cc3ccccc3F)c3ccccc23)cc1	-1%	24µM*	0%	-5%	.	0%
O=C(Nc1cccc2cccnc12)c1ccc(-c2cccc(Cl)c2)o1	.	-12%	.	.	-3%	.
SMILES	Rab9 promoter act	FLuc modulator	NPC1 prom act	ELG1 genotox	SMN2 splice enh	ELG1 DNA repair
Cc1cccc(NC(=O)COC(=O)c2cccc3c2C(=O)c2ccccc2C3=O)c1C	-4%	1%	0%	-3%	-34%	21µM*
O=C(NCC1CCCO1)c1cccc2c1C(=O)c1ccc(N3CCC(Cc4ccccc4)CC3)cc1S2(=O)=O (stereo not given)	.	.	.	-13%	.	2.6µM*
O=C(Cn1c(=O)nc(-c2ccccc2)c2ccccc21)Nc1ccc(Cl)cc1F	.	0%	.	.	-5%	.
O=C(N/N=C/C(Br)=C/c1ccccc1)c1ccncc1	2%	24µM*	-2%	12%	.	?
COc1cccc(NS(=O)(=O)c2cc3c4c(c2)C(C)C(=O)N4CCC3)c1 (stereo not given)	.	3%	.	.	.	.
COc1ccccc1N(C)S(=O)(=O)c1ccc(C(=O)NCC(C)C)cc1	1%	4%	-1%	-6%	-34%	?
Brc1ccccc1-c1nnc(CSc2nnc3sc4ccccc4n23)o1	4µM*	?	14%	7%	0%	16%
O=C(Nc1c(C(=O)Nc2ccc(F)cc2)oc2ccccc12)c1cc2ccccc2o1	.	2.7µM*	.	.	2%	.
COc1ccc2oc(-c3ccc(NC(=O)c4ccc(Cl)cc4Cl)cc3)nc2c1	.	-16%	.	.	-12%	.
CCCN(CCC)CCCNC(=O)c1cc2c(=O)n(C)c3ccccc3c2s1	.	2%	.	.	1%	.
COc1cccc(C(=O)Nc2nc(-c3ccncc3)cs2)c1	14%	-11%	3%	1%	-57%	7%
COc1ccc(N=C/C=C2\C=C(c3ccccc3)OC(C)(C)O2)cc1	3%	?	-1%	-7%	?	?
Cc1ccc(NC(=O)c2c(NC(=O)c3ccccc3)sc3c2CCC3)cc1	.	?	.	.	2%	.
NC(=O)c1ccc(OCC(=O)N2CCNC2=O)cc1	.	.	.	1%	.	19%
CN(CCOc1ccccc1)C(=O)CNC(=O)c1ccc(C(C)(C)C)cc1	3%	?	-3%	-2%	.	6%
Cc1nc2c(C)cccc2cc1C(=O)N/N=C/c1ccc(N(C)C)cc1	2%	?	0%	0%	?	-18%
CN(C)c1ccc(NC(=S)NC(=O)/C=C/c2ccc(Cl)cc2)cc1	21%	4.8µM*	16%	11%	44%	?
CCCCc1ccc(NC(=O)Nc2cnccn2)cc1	24%	?	-8%	6%	.	?
